# Measurements as given in the supplement of paper PMC8728848.
# About 410 targets per protein were measured; listed, in parts, are those with the strongest signals and a random draw of the rest.
# Tests used:
# Test in all cases: glycan array binding signal (z-score within array); higher = stronger binding
# Conditions in all cases: glycan notation: IUPAC condensed, linker removed
# [1] = biological target: Fuc(a1-2)Gal(b1-3)GalNAc(a1-3)[Fuc(a1-2)]Gal(b1-4)GlcNAc
# Procedure, shortened: (§1)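 Glycan array data were curated from 3228 arrays in the Consortium for Functional Glycomics database and kept only where the protein sequence was available. Glycan names were converted to IUPAC-condensed notation, and columns mapping to the same glycan were averaged. The binding signal is a within-array Z-score, averaged across arrays of the same protein sequence at different concentrations or buffers and across linkers. Negative Z-scores can be read as non-binding.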
# [2] = biological target: Fuc(a1-2)Gal(b1-3)GlcNAc(b1-2)Man(a1-3)[Fuc(a1-2)Gal(b1-3)GlcNAc(b1-2)Man(a1-6)]Man(b1-4)GlcNAc(b1-4)[Fuc(a1-6)]GlcNAc
# Procedure, shortened: as §1
# [3] = biological target: Fuc(a1-2)Gal(b1-3)[Fuc(a1-4)]GlcNAc(b1-2)Man(a1-3)[Fuc(a1-2)Gal(b1-3)[Fuc(a1-4)]GlcNAc(b1-2)Man(a1-3)]Man(b1-4)GlcNAc(b1-4)GlcNAc
# Procedure, shortened: as §1
# [4] = biological target: Fuc(a1-2)Gal(b1-3)[Fuc(a1-4)]GlcNAc(b1-2)Man(a1-3)[Fuc(a1-2)Gal(b1-3)[Fuc(a1-4)]GlcNAc(b1-2)Man(a1-6)]Man(b1-4)GlcNAc(b1-4)[Fuc(a1-6)]GlcNAc(b1-4)[Fuc(a1-6)]GlcNAc
# Procedure, shortened: as §1
# [5] = biological target: Fuc(a1-2)Gal(b1-4)Glc
# Procedure, shortened: as §1
# [6] = biological target: Fuc(a1-2)Gal(b1-4)GlcNAc(b1-3)GalNAc
# Procedure, shortened: as §1
# [7] = biological target: Fuc(a1-2)Gal(b1-4)GlcNAc(b1-6)GalNAc
# Procedure, shortened: as §1
# [8] = biological target: Fuc(a1-2)[GalNAc(a1-3)]Gal(b1-3)GlcNAc(b1-3)GalNAc
# Procedure, shortened: as §1
# [9] = biological target: Fuc(a1-2)[GalNAc(a1-3)]Gal(b1-4)GlcNAc(b1-2)Man(a1-3)[Fuc(a1-2)[GalNAc(a1-3)]Gal(b1-4)GlcNAc(b1-2)Man(a1-6)]Man(b1-4)GlcNAc(b1-4)GlcNAc
# Procedure, shortened: as §1
# [10] = biological target: Fuc(a1-2)[GalNAc(a1-3)]Gal(b1-4)[Fuc(a1-3)]GlcNAc(b1-3)GalNAc
# Procedure, shortened: as §1
# [11] = biological target: Fuc(a1-2)[GalNAc(a1-4)]Gal(b1-4)GlcNAc
# Procedure, shortened: as §1
# [12] = biological target: Fuc(a1-3)[Gal(b1-4)]GlcNAc(b1-2)Man
# Procedure, shortened: as §1
# [13] = biological target: Gal(a1-3)[Gal(a1-4)]Gal(b1-4)GlcNAc
# Procedure, shortened: as §1
# [14] = biological target: Gal(a1-4)Gal(b1-4)GlcNAc
# Procedure, shortened: as §1
# [15] = biological target: Gal(a1-6)Glc
# Procedure, shortened: as §1
# [16] = biological target: Gal(b1-3)GalNAc(a1-3)[Fuc(a1-2)]Gal(b1-4)GlcNAc
# Procedure, shortened: as §1
# [17] = biological target: Gal(b1-3)GlcNAc(b1-2)Man(a1-3)[Gal(b1-3)GlcNAc(b1-2)Man(a1-6)]Man(b1-4)GlcNAc(b1-4)GlcNAc
# Procedure, shortened: as §1
# [18] = biological target: Gal(b1-3)GlcNAc(b1-3)Gal(b1-4)GlcNAc(b1-2)[Gal(b1-3)GlcNAc(b1-3)Gal(b1-4)GlcNAc(b1-6)]Man(a1-6)[Gal(b1-3)GlcNAc(b1-3)Gal(b1-4)GlcNAc(b1-2)Man(a1-3)]Man(b1-4)GlcNAc(b1-4)[Fuc(a1-6)]GlcNAc
# Procedure, shortened: as §1
# [19] = biological target: Gal(b1-3)GlcNAc6S
# Procedure, shortened: as §1
# [20] = biological target: Gal(b1-3)[Fuc(a1-4)]GlcNAc(b1-6)GalNAc
# Procedure, shortened: as §1
# [21] = biological target: Gal(b1-4)GlcNAc(b1-2)Man(a1-6)[Man(a1-3)]Man(b1-4)GlcNAc(b1-4)GlcNAc
# Procedure, shortened: as §1
# [22] = biological target: Gal(b1-4)GlcNAc(b1-3)Gal(b1-4)GlcNAc
# Procedure, shortened: as §1
# [23] = biological target: Gal(b1-4)GlcNAc(b1-3)Gal(b1-4)GlcNAc(b1-2)Man(a1-3)[Gal(b1-4)GlcNAc(b1-3)Gal(b1-4)GlcNAc(b1-2)Man(a1-6)]Man(b1-4)GlcNAc(b1-4)[Fuc(a1-6)]GlcNAc
# Procedure, shortened: as §1
# [24] = biological target: Gal(b1-4)GlcNAc(b1-3)Gal(b1-4)GlcNAc(b1-3)Gal(b1-4)GlcNAc(b1-2)[Gal(b1-4)GlcNAc(b1-3)Gal(b1-4)GlcNAc(b1-3)Gal(b1-4)GlcNAc(b1-6)]Man(a1-6)[Gal(b1-4)GlcNAc(b1-3)Gal(b1-4)GlcNAc(b1-3)Gal(b1-4)GlcNAc(b1-2)Man(a1-3)]Man(b1-4)GlcNAc(b1-4)[Fuc(a1-6)]GlcNAc
# Procedure, shortened: as §1
# [25] = biological target: Gal(b1-4)GlcNAc(b1-3)Gal(b1-4)GlcNAc(b1-3)Gal(b1-4)GlcNAc(b1-3)Gal(b1-4)GlcNAc(b1-2)Man(a1-3)[Gal(b1-4)GlcNAc(b1-3)Gal(b1-4)GlcNAc(b1-3)Gal(b1-4)GlcNAc(b1-3)Gal(b1-4)GlcNAc(b1-2)Man(a1-6)]Man(b1-4)GlcNAc(b1-4)GlcNAc
# Procedure, shortened: as §1
# [26] = biological target: Gal(b1-4)GlcNAc(b1-3)Gal(b1-4)GlcNAc(b1-3)Gal(b1-4)GlcNAc(b1-3)Gal(b1-4)GlcNAc(b1-3)Gal(b1-4)GlcNAc(b1-3)Gal(b1-4)GlcNAc(b1-2)Man(a1-3)[Gal(b1-4)GlcNAc(b1-3)Gal(b1-4)GlcNAc(b1-3)Gal(b1-4)GlcNAc(b1-3)Gal(b1-4)GlcNAc(b1-3)Gal(b1-4)GlcNAc(b1-3)Gal(b1-4)GlcNAc(b1-2)Man(a1-6)]Man(b1-4)GlcNAc(b1-4)GlcNAc
# Procedure, shortened: as §1
# [27] = biological target: Gal3S(b1-4)[Fuc(a1-3)]Glc6S
# Procedure, shortened: as §1
# [28] = biological target: Gal3S6S(b1-4)GlcNAc
# Procedure, shortened: as §1
# [29] = biological target: Gal6S(b1-4)GlcNAc6S
# Procedure, shortened: as §1
# [30] = biological target: GlcNAc(a1-4)Gal(b1-4)GlcNAc(b1-3)Gal(b1-4)GlcNAc
# Procedure, shortened: as §1
# [31] = biological target: GlcNAc(b1-2)Man(a1-3)[GlcNAc(b1-4)][GlcNAc(b1-2)Man(a1-6)]Man(b1-4)GlcNAc(b1-4)[Fuc(a1-6)]GlcNAc
# Procedure, shortened: as §1
# [32] = biological target: GlcNAc(b1-3)Gal(b1-4)GlcNAc(b1-3)Gal(b1-4)GlcNAc(b1-3)Gal(b1-4)GlcNAc(b1-3)Gal(b1-4)GlcNAc(b1-2)Man(a1-3)[GlcNAc(b1-3)Gal(b1-4)GlcNAc(b1-3)Gal(b1-4)GlcNAc(b1-3)Gal(b1-4)GlcNAc(b1-3)Gal(b1-4)GlcNAc(b1-2)Man(a1-6)]Man(b1-4)GlcNAc(b1-4)GlcNAc
# Procedure, shortened: as §1
# [33] = biological target: GlcNAc(b1-4)GlcNAc(b1-4)GlcNAc(b1-4)GlcNAc(b1-4)GlcNAc
# Procedure, shortened: as §1
# [34] = biological target: Kdn(a2-3)Gal(b1-3)GalNAc
# Procedure, shortened: as §1
# [35] = biological target: Neu5Ac(a2-3)Gal(b1-4)GlcNAc(b1-2)[Neu5Ac(a2-3)Gal(b1-4)GlcNAc(b1-4)]Man(a1-3)[GlcNAc(b1-4)][Neu5Ac(a2-3)Gal(b1-4)GlcNAc(b1-4)Man(a1-6)]Man(b1-4)GlcNAc(b1-4)GlcNAc
# Procedure, shortened: as §1
# [36] = biological target: Neu5Ac(a2-3)Gal(b1-4)GlcNAc(b1-3)Gal(b1-4)GlcNAc(b1-2)Man(a1-3)[Neu5Ac(a2-3)Gal(b1-4)GlcNAc(b1-3)Gal(b1-4)GlcNAc(b1-2)Man(a1-6)]Man(b1-4)GlcNAc(b1-4)GlcNAc
# Procedure, shortened: as §1
# [37] = biological target: Neu5Ac(a2-3)Gal(b1-4)GlcNAc(b1-6)[Neu5Ac(a2-3)Gal(b1-3)]GalNAc
# Procedure, shortened: as §1
# [38] = biological target: Neu5Ac(a2-3)Gal(b1-4)[Fuc(a1-3)]GlcNAc6S
# Procedure, shortened: as §1
# [39] = biological target: Neu5Ac(a2-3)[GalNAc(b1-4)]Gal(b1-4)GlcNAc
# Procedure, shortened: as §1
# [40] = biological target: Neu5Ac(a2-6)Gal(b1-4)GlcNAc(b1-2)Man(a1-6)[Man(a1-3)]Man(b1-4)GlcNAc(b1-4)GlcNAc
# Procedure, shortened: as §1
# [41] = biological target: Neu5Ac(a2-6)Gal(b1-4)GlcNAc(b1-3)GalNAc
# Procedure, shortened: as §1
# [42] = biological target: Neu5Ac(a2-6)Gal(b1-4)GlcNAc(b1-3)[Neu5Ac(a2-6)Gal(b1-4)GlcNAc(b1-6)]GalNAc
# Procedure, shortened: as §1
# [43] = biological target: Neu5Ac(a2-6)GalNAc(b1-4)GlcNAc6S
# Procedure, shortened: as §1
# [44] = biological target: Neu5Ac(a2-8)Neu5Ac(a2-3)Gal(b1-4)GlcNAc
# Procedure, shortened: as §1
# [45] = biological target: Neu5Ac(a2-8)Neu5Ac(a2-8)Neu5Ac
# Procedure, shortened: as §1
binder,measurement,setting,value
PX14367B-bvu-516-23-516 (Bacteroides vulgatus) (protein) LDTIPTTYVDAGSVFGKTGDAEKVLNGGWNYLMETFNSYANPGYGAMLRANDAMGSDVVLNSKYGFRTHNEFSAIYGKGGTNTLSWLLAYRVINDCNGVLDNIDAAEGTQADRNRIKGQALALRGFLYLHLASCYSFAIDKDPDAVCAPIYTQSTDETIAAEGKPASSVSEVYAQSINDLEEALELIPETYVRDAKHKIDNEVVLGILSRACLYARQWEKAKTYSDKLLAKDNYLMTESEYKAGFNSVDNKEWIWGHAQTNDQSNASYQFHYLDTTTKGSYYYSFNVDPYFRDLFEDGDYRKEMLFWATDPGADVESAAYVWMRNSKFRFRDIENQLGDIVLMRVAEIYLINAEAKAHLNDPDAINKLNDLKTARGAKTIHTNLSQQDLLETIWLERRKELWGEGFSLIDIIRNQQTVVRNAYPEGPIDYIYTDENGQTHTLKKKTQGHRFFNFPDKSAFCPNSKYYLYRITDSEELANKNLYKDHPKLSIYTK,glycan array binding signal (z-score),[1],-0.284
same,glycan array binding signal (z-score),[2],-0.028
same,glycan array binding signal (z-score),[3],-0.201
same,glycan array binding signal (z-score),[4],-0.237
same,glycan array binding signal (z-score),[5],-0.35
same,glycan array binding signal (z-score),[6],-0.282
same,glycan array binding signal (z-score),[7],-0.204
same,glycan array binding signal (z-score),[8],-0.26
same,glycan array binding signal (z-score),[9],7.56
same,glycan array binding signal (z-score),[10],0.034
same,glycan array binding signal (z-score),[11],4.75
same,glycan array binding signal (z-score),[12],-0.331
same,glycan array binding signal (z-score),[13],5.23
same,glycan array binding signal (z-score),[14],-0.328
same,glycan array binding signal (z-score),[15],-0.252
same,glycan array binding signal (z-score),[16],-0.361
same,glycan array binding signal (z-score),[17],7.76
same,glycan array binding signal (z-score),[18],4.21
same,glycan array binding signal (z-score),[19],-0.243
same,glycan array binding signal (z-score),[20],4.48
same,glycan array binding signal (z-score),[21],4.25
same,glycan array binding signal (z-score),[22],-0.337
same,glycan array binding signal (z-score),[23],0.011
same,glycan array binding signal (z-score),[24],7.91
same,glycan array binding signal (z-score),[25],0.812
same,glycan array binding signal (z-score),[26],7.87
same,glycan array binding signal (z-score),[27],2.87
same,glycan array binding signal (z-score),[28],-0.262
same,glycan array binding signal (z-score),[29],6.08
same,glycan array binding signal (z-score),[30],-0.2
same,glycan array binding signal (z-score),[31],-0.049
same,glycan array binding signal (z-score),[32],-0.276
same,glycan array binding signal (z-score),[33],-0.245
same,glycan array binding signal (z-score),[34],-0.198
same,glycan array binding signal (z-score),[35],-0.262
same,glycan array binding signal (z-score),[36],-0.164
same,glycan array binding signal (z-score),[37],-0.354
same,glycan array binding signal (z-score),[38],-0.354
same,glycan array binding signal (z-score),[39],-0.356
same,glycan array binding signal (z-score),[40],4.55
same,glycan array binding signal (z-score),[41],-0.386
same,glycan array binding signal (z-score),[42],0.372
same,glycan array binding signal (z-score),[43],-0.208
same,glycan array binding signal (z-score),[44],-0.353
same,glycan array binding signal (z-score),[45],-0.342
